High-throughput results: PubChem, National Center for Advancing Translational Sciences (NCATS)
In the library only some 2.1% were active in any assay of this set; here they are far more common.
TSG101-PTAP inh: qHTS Assay for Iinhibitors of HIV-1 Budding by Blocking the Interaction of PTAP/TSG101; Potency, µM (series often up to 115 µM), for the others: top-dose activity change, negative = inhibition, most hits filed as inhibitors; Fluorescence polarization, FITC-PTAP peptide / Tsg101 binding; Tumor susceptibility gene 101 protein (Homo sapiens), Q99816; 340,000 tested, under 10 active; AID 493005, 2010; active = well fitted inhibition curve with a large enough effect in the main read-out, with a control signal flat, not every such curve was filed as active; inconclusive = small, poorly fitted or top-dose-only effect, or effect the other way, or a change in a side signal; inactive = no such curve, though single readings can be large or run the other way; also: % of control where 0% means no effect
Target sequence (Q99816 whole entry, looked up): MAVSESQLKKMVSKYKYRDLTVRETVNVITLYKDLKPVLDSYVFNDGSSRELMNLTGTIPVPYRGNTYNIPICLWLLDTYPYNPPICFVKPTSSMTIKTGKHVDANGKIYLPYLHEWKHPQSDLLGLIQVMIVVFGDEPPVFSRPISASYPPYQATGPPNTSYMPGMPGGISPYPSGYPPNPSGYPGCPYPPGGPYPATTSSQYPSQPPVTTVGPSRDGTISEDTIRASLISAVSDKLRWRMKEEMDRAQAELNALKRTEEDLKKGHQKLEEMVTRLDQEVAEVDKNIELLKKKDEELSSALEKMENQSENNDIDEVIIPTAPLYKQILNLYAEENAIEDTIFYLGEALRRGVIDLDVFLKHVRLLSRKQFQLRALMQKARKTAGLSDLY
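Steps: Tsg101 binding domain dispensed (10 uM final), compounds pinned in DMSO, FITC-labeled PTAP-motif peptide added (50 nM final); after 20 min binding at room temperature, polarization measured.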
aSyn yeast inh: qHTS of alpha-syn Inhibitors | 0.14% of 370,000 active | AID 652106, 2013 | Potency, µM (top dose mostly 46.1 µM), for inactives: at the highest dose growth rescue (activation), usual class: activators | Yeast expressing alpha-synuclein, growth rescue, BacTiter-Glo, 24 h; also: % of control where 0% means no effect; nearly all actives have a fitted effect of over 65% in size
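Galactose-induced alpha-syn yeast (OD600=0.02, raffinose-pregrown) + pinned cpd, 24 hr, 30 deg C; growth by BacTiter-Glo luminescence. Growth restoration scores as activation.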
Abeta yeast res: qHTS for compounds that reverse cellular toxicity of Amyloid beta (A-beta) peptide in yeast: Primary Screen. yeast expressing A-beta42, growth rescue, OD600, 48 h; response scale: 0% DMSO, 100% iron-clioquinol control. Potency, µM (doses to about 46.1 µM), most hits filed as activators. 0.063% of 410,000 active; also: nearly all actives have a fitted effect of over 55% in size
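Yeast growth medium received pinned compounds, then yeast cells expressing toxic A-beta were added; plates incubated at 30 C for 48 hr. Growth read as absorbance at 600 nm, normalized to DMSO and equimolar FeCl3 plus clioquinol controls.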
FUS suppressor: qHTS for Suppressors of FUS Proteinopathy: Primary screen using FUS-linked yeast assay | S. cerevisiae FUS-expressing, growth rescue, OD600, 24 h | Potency, µM (top dose mostly 76.6 µM), actives largely listed as activators | 0.24% of 390,000 active | AID 1347120, 2019;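 also: plate controls were DMSO vehicle for no effect and reference control for full effect; nearly all actives have a fitted effect of over 55% in size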
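Yeast expressing FUS under galactose induction, OD 0.005 in 2% galactose medium; compounds in a dilution series, 24 h at 30C. Growth rescue by absorbance at 600 nm; CP55940 positive control, DMSO negative.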
TDP-43 yeast inh: qHTS of TDP-43 Inhibitors. TDP-43 expressing yeast growth rescue, BacTiter-Glo, 24 h. AID 652104, 2013. Potency, µM (titrated, usually from 46.1 µM), for inactives: at the top dose growth rescue (activation), hits mostly activators. 1.8% of 410,000 active; also: % of control where 0% means no effect; nearly all actives have a fitted effect of over 50% in size
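Cell-based yeast growth screen: TDP-43 expression induced in galactose, inoculum OD600=0.02 after raffinose pregrowth to mid-log. Read-out BacTiter-Glo luminescence at 24 hr, 30 deg C; inhibition of toxicity seen as signal increase.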
* hit, by the source's call; i = inactive; ? = inconclusive; . = no result given; ! = a repeat was not active; [ ] = another dose, or the depositor's remark. Unless noted, calls follow the shape of the dose curve; as a rule, active = well fitted curve in the direction sought with a large enough effect; inconclusive = small, poorly fitted or top-dose-only effect, or another doubt; inactive = no such curve, though single readings can be large; an effect the other way counts as inactive or inconclusive. Potency is read from the fitted curve at half-maximal effect.

SMILES | TSG101-PTAP inh | aSyn yeast inh | Abeta yeast res | FUS suppressor | TDP-43 yeast inh
CC(C)COC(=O)NCCCOC(=O)Nc1ccccc1 | -4.3% | 2.6% | i | i | 18.2%
CC(=O)/C=C1\C(=O)N(C)c2ccccc21 | . | 0.0% | . | . | .
O=C(CN1C(=O)CCc2cc(S(=O)(=O)N3CCOCC3)ccc21)Nc1cccc(Cl)c1 | . | . | i | i | 0.0%
CCCCn1nnnc1C(c1ccccc1)N1CCN(C/C=C/c2ccccc2)CC1 (configuration not stated) | . | 0.1% | i | i | 13.9%
Cc1cccc(OCCn2c(-c3ccco3)nc3ccccc32)c1 | -6.0% | -7.6% | i | i | 11.2µM*
CCCCc1ccc(NC(=O)CC(C)=O)cc1 | -7.7% | 9.4% | i | i | 6.4%
O=C(NCc1ccccc1)c1cccc2c(-c3cccnc3)coc12 | . | 0.3% | i | i | ?
COC(=O)c1ccc(Oc2ccc(S(=O)(=O)N3CCCCC3)cc2N)cc1 | 0.6% | 12.6µM* | i | i | ?
CCCCc1ccc(Nc2ncnc3nc[nH]c23)cc1 | 2.6% | 0.8% | i | i | 15.8µM*
O=c1sc2ccccc2n1CCOc1ccccc1 | -1.1% | 0.1% | i | i | 11.2µM*
Cc1ccc(CN2C(=O)c3ccccc3Sc3ccc(C(=O)NCc4ccco4)cc32)cc1 | . | . | i | 10µM* | 22.3%
CCOC(=O)C1=CCN(S(=O)(=O)c2ccccc2)C1c1ccc(Cl)cc1 (configuration not stated) | . | 28.5% | i | i | 35.5µM*
COC(=O)[C@]1(Cc2ccccc2)N[C@H](c2ccc(-c3cccc(Cl)c3)cc2)[C@@H]2C(=O)N(C)C(=O)[C@@H]21 | -1.3% | 26.5% | i | 14.1µM* | 8.1%
Cc1ccc(C(=O)O/N=C(\N)c2ccccn2)cc1 | -5.1% | -49.4% | i | i | ?
O=C(Nc1cccc(F)c1)C1CCN(c2nc3ccccc3[nH]2)CC1 | . | . | i | i | 12.3%
Cc1cccc(C)c1OCCn1nnc2ccccc21 | -1.8% | 13.9% | i | i | 17.8µM*
O=C(Nc1ccc(Cl)cc1)C1Cc2c(-c3ccc(Cl)cc3)ccnc2O1 (configuration not stated) | . | -3.6% | i | i | 27.9%
COc1ccc(OC)c(NC(=O)c2nc(S(=O)(=O)Cc3ccccc3F)ncc2Cl)c1 | . | -6.7% | . | . | .
Cc1ccc(C)c(C(O)c2ncc(-c3cccc(C(F)(F)F)c3)[nH]2)c1 (configuration not stated) | . | 0.8% | i | i | ?
C[C@H]1[C@H](c2ccccc2)C[C@@H](C(=O)O)C1(C)C | -0.3% | -5.1% | i | i | 14.1µM*
O=C(/C=C/c1cccc(Cl)c1)Nn1c(-c2cccs2)nc2ccccc2c1=O | -0.8% | -29.8% | i | i | 10µM*
CCC(C)Sc1cc(-c2nc3ccc(C)cn3c2NCc2ccccc2)ccc1OC (configuration not stated) | -2.7% | -55.8% | i | 31.6µM*! | 29.0%
Cc1cccnc1Nc1nc(-c2ccc(O)cc2O)cs1 | 1.0% | ? | i | i | 22.4µM*
COc1ccccc1CNC(=O)c1cccn1-c1nnc(N2CCCC2)s1 | . | . | i | i | 7.8%
COc1ccc(C(=O)/C=C/C(=O)N(Cc2ccc3c(c2)OCO3)C(C(=O)NC2CCCCC2)c2ccncc2)c(O)c1 (configuration not stated) | -3.0% | ? | i | . | ?
SMILES | TSG101-PTAP inh | aSyn yeast inh | Abeta yeast res | FUS suppressor | TDP-43 yeast inh
COC(=O)c1ccc(C2Nc3c(C)cccc3-c3cc(C)nn32)cc1 (configuration not stated) | . | . | i | ? | 12.6µM*
Cc1c(C(=O)NCc2ccccc2Cl)sc2nc3n(c(=O)c12)CCCCC3 | . | . | i | ? | 35.5µM*
COc1cc(C(C(=O)NC2CCCCC2)N(C(=O)Cc2c[nH]c3ccccc23)c2ccccc2C)cc(OC)c1OC (configuration not stated) | -3.4% | 4.4% | i | 22.4µM* | 13.8%
O=C(Nc1ccccc1N1CCN(C(=O)c2ccccc2)CC1)c1cc(Br)ccc1Cl | -0.8% | 14.0% | i | 25.1µM* | ?
COCCCNC(=O)C1CCCN(C(=O)c2cnn(-c3ccc(F)cc3)c2-n2cccc2)C1 (configuration not stated) | . | ? | i | i | 0.0%
CCOc1ccc(/C=C/c2ccc3ccccc3n2)cc1OCC | . | 10.7% | . | . | .
CSc1nnc(-c2ccccc2)o1 | -6.1% | -4.0% | i | i | -5.2%
Cc1ccc(OCCn2c(NC(=O)c3ccco3)nc3ccccc32)cc1 | -3.9% | -3.9% | i | i | 5.8%
COc1cc2c(cc1OC)/C(=C/C(=O)c1ccc(F)cc1)NCC2 | -2.0% | 6.1% | i | i | 10µM*
O=C(NCCc1csc(-c2ccc(F)cc2)n1)c1c(F)cccc1Cl | . | . | i | i | 12.6µM*
O/N=C(/CI)c1ccc2ccccc2c1 | . | 3.6% | . | . | .
Cc1ccc2c(c1)cc1c(=O)n(CC(=O)NCc3ccco3)nc(C)n12 | . | . | i | i | 14.7%
Cc1ccc(CCNC(c2ccc(F)cc2)c2nnc(-c3ccccc3Cl)o2)cc1 (configuration not stated) | . | . | i | i | 29.7%
Cc1[nH]c(-c2ccc(F)cc2)cc1C(=O)N1CCN(c2ccccc2)CC1 | -2.1% | ? | i | i | 17.8µM*
CCc1nnc(NC(=O)C2Cc3ccccc3CN2S(=O)(=O)c2cccs2)s1 (configuration not stated) | -0.4% | 2.6% | i | i | 0.0%
COc1ccccc1NC(=O)c1cc2ccccc2o/c1=N\O | -0.6% | -14.5% | i | . | 17.8µM*
O=C1CC(=O)OC(c2ccc([N+](=O)[O-])cc2)O1 | . | ? | i | i | 3.16µM*
Oc1ccc(Br)cc1/C=N/NC(=S)NCCc1ccccc1 | -5.1% | 16.2% | ? | i | 14.5%
COc1cc2nc(N3CCCN(C)CC3)nc(Nc3ccncc3)c2cc1OC | . | -2.0% | . | . | .
COC(=O)c1cc(C)sc1NC(=O)CCc1ccccc1 | -0.4% | 2.7% | i | i | 11.2µM*
Cc1ccc(-c2cc(-c3ccccc3)c(C#N)c(N)n2)o1 | -4.1% | -65.3% | i | ? | 22.4µM*
CC(=O)Nc1nonc1-c1nnc(SCC(=O)Nc2cc(C)ccc2C)n1-c1ccccc1 | . | . | i | i | -0.6%[9.22 µM]
O=[N+]([O-])/C=C/c1cn(Cc2ccc(Cl)cc2)c2ccccc12 | -8.9% | 0.7% | i | i | 4.1%
COc1ccc(S(=O)(=O)Nc2cc3c(cc2NCc2ccccc2)n(C)c(=O)n3C)cc1 | . | . | i | i | 23.6%
N#Cc1c(-c2ccccc2)nc2n(c1=O)CCS2 | -9.2% | 12.5% | i | i | 35.5µM*
